About 83,000 compounds went through this panel and 20% of them were active in at least one assay; those are over-represented in the sample as a whole.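 Assay: single dose, 48 h. Readout: percent growth (0 = no net growth; negative = cell death). Active: <10.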 Unmarked numbers belong to inactive results. Activity calls are given as the source filed them.
The compounds below were run on SR leukemia (assay: NCI-60 one-dose screen, 48 h (100 = growth as untreated, 0 = no growth, -100 = all killed)). Details: 10 µM unless noted.
Procedure: Growth inhibition of the SR human tumor cell line is measured as a screen for anti-cancer activity. Cells are grown in 96 well plates and exposed to the test compound for 48 hours. Compounds are tested at a single concentration, which is 10^-5 M for most compounds. The reported endpoint is percent growth (GI% or GIPRCNT), where numbers from 0 - 100% represent growth inhibition, and numbers from -100% - 0 represent cell death. For example, a value of 40 represents 60% growth inhibition. A value of 0 means no net growth occurred over the course of the experiment. A value of -40 indicates 40% of cells at the beginning of the experiment died by the end of the experiment. A value of -100 means all cells are dead at the end of the experiment.
NCI-60 Human Tumor Cell Lines Screen was performed using the standard one-dose NCI protocol, which is described in more detail at https://dtp.cancer.gov/discovery_development/nci-60/default.htm.
Compounds with GIPRCNT values below 10 were considered active. Activity score was based on GIPRCNT using the following formula: […]
Score is 0 for GIPRCNT values of 100 or above, 50 for GIPRCNT values of 0, and 100 for GIPRCNT values of -100.

Structure (SMILES) | growth
CS(=O)(=O)c1ccc(C(=O)N/N=C/c2cccc3ccccc23)cc1 | 32.5%
CN(C)c1nc(-c2cccs2)n2nc(-c3ccc(Cl)cc3)cc2n1 | 58.7%
C=CCOC(=O)C1=C(C)NC2=C(C(=O)CCC2)C1c1ccc(F)cc1 (stereo not given) | 92.2%
C[C@@H]1N=C(c2ccc3ccccc3c2)Nc2nc3ccccn3c2C1=O | 30.5%
c1ccc2c(N=NSc3ncnc4nc[nH]c34)c3ccccc3nc2c1 | -28.1% (active)
COC(=O)CSc1ccc(Cl)cc1 | 78%
O=C(/C=C/c1ccccc1Br)c1cccc(OCCCCOc2cccc(C(=O)/C=C/c3ccccc3Br)c2)c1 | 31.8%
COc1ccc(/C(C)=N/NC(=O)c2ccc(S(C)(=O)=O)cc2)cc1OC | 97.6%
NC(=O)N/N=C\c1ccc([N+](=O)[O-])o1 | 96.1%
Nc1nc(N)c2cc(NCc3ccc(Cl)c(Cl)c3)ccc2n1 | -53.9% (active)
Fc1cc(-c2cnc3nonc3n2)c(Cl)cc1Cl | 86.5%
O=C(O)c1cc2cc(OCc3ccccc3)ccc2[nH]1 | 104%
CCNC(=O)c1ccc2c(c1)nc(-c1ccc(Cl)cc1)n2-c1cc(C(C)(C)C)[nH]n1 | -11.8% (active)
O=C1NN(C(=O)c2ccccc2)C(c2ccc(Cl)c(Cl)c2)=C/C1=C\c1ccccc1[N+](=O)[O-] | 6.01% [6.75 µM] (active)
CCN1C(=O)/C(=C/N2N=C(c3ccc(Cl)cc3)CC2c2ccc(OC)cc2)SC1=S (stereo not given) | 84.2%
CCOC(=O)c1cc(N)nc2ccccc12 | 102%
COc1cc(-c2nc(-c3ccc(-c4nc5ccc(F)cc5[nH]4)cc3)no2)cc(OC)c1OC | 32.5%
O=S(=O)(Cc1ccc(Cl)cc1Cl)c1ccc(Cl)cc1 | 24.3%
CCn1c(=O)c(C(=O)NCCCO)c(O)c2ccccc21 | 105%
COc1ccc(-c2ccc(-c3ccc(C(=N)N)s3)s2)cc1 | -40.6% (active)

Structure (SMILES) | growth
c1ccc2oc(-c3cnc4nonc4n3)cc2c1 | 106%
COc1ccc(-c2nn(C(=O)NCCN(C)C)cc2-c2ccncc2)cc1Cl | 20.5%
COc1cccc(/C(C)=N/NC(=O)CSc2nc3ccccc3c(=O)n2CCc2ccc(S(N)(=O)=O)cc2)c1 | -1.96% (active)
COc1ccc(-c2cc(-c3cn(-c4cccc(Cl)c4)nc3-c3ccc(OC)cc3)[nH]c(=S)n2)cc1 | 75.3%
c1cn2cc(-c3ccc4ncn(C5CCCCC5)c4c3)nc(-c3ccc4c(c3)ncn4C3CCCCC3)c2n1 | 2.47% (active)
CN1C(=O)N(C)C2C1NN=c1s/c(=C\c3ccc(Br)cc3)c(=O)n12 (stereo not given) | 13.5%
S=C(Nc1ccc(Cl)cc1)Nc1ccc(Cl)cc1 (tested in a mixture with another compound) | 5.29% (active)
NNC(=O)CSc1nc2scc(-c3ccccc3)c2c(=O)n1-c1ccccc1 | 83%
Nc1c(C(=O)C[C@@H](N)CO)ccc2c1C(=O)CCO2 | 30.7%
COc1cc(Nc2ncccc2/C=C/C(=O)c2cc(OC)c(OC)c(OC)c2)cc(OC)c1OC | 9.53% (active)
Cn1cnc([N+](=O)[O-])c1S(=O)(=O)Oc1ccccc1 | 56.1%
COc1cc2c(c(OC)c1O)C(=O)C(OC)C(c1ccc(O)c(O)c1)O2 (stereo not given) | 10.8%
COc1ccc(-c2cnc(-c3ccncc3-c3cccc(OC)c3)o2)cc1 | 10.2%
C=C(C)[C@@H]1CC[C@]2(C(=O)NC(COC(=O)C(Cl)Cl)(COC(=O)C(Cl)Cl)COC(=O)C(Cl)Cl)CC[C@]3(C)[C@H](CC[C@@H]4[C@@]5(C)CC[C@H](OC(C)=O)C(C)(C)[C@@H]5CC[C@]43C)[C@@H]12 | 20.4%
C=C1C(=O)O[C@H]2[C@H]1CC/C(COC(=O)NCc1[nH]nc3ccccc13)=C\CC[C@@]1(C)O[C@@H]21 | 4.38% (active)
Cc1nc(N)nc2c1CCC(Nc1ccccc1)S2 (stereo not given) | 59.2%
CNC(=O)c1c(NC(=O)c2cccc(C(F)(F)F)c2)sc2c1CCC(=O)C2 | 1.53% (active)
O=C(CCl)Nc1cc(O)c2c(c1)C(=O)c1cccc(O)c1C2=O | -35.5% (active)
COCc1nc(NS(=O)(=O)c2ccc(N)cc2)nc(C)c1Br | 89.3%
COc1cnc2c(c1)C(=O)c1c-2n(CCCN2CCN(C)CC2)c(=O)c2cc(Cl)ccc12 | -9.29% (active)

From PubChem BioAssay (NCI)
